An excerpt weighted towards active compounds, which were near 7.9% of everything screened.
SW480 rerep: inducers of DNA re-replication in SW480 colon cancer cells; SW480 DNA re-replication, Hoechst DNA content imaging, 48 h; Potency, µM (doses to about 46.1 µM), usual class: activators; hit rate 1.8% among 340,000; also: nearly all actives have a fitted effect of over 55% in size
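Hoechst fluorescence of nuclei (405 nm excitation, 500-530 nm emission) measured by plate-scanning imager after 48 hr compound exposure at 37 C; re-replication scored as increased number of nuclei with elevated intensity.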
HT1080 IDH1KD tx: toxicity to HT-1080 IDH1 knockdown cells (counter line) | HT-1080 IDH1 knockdown viability, ATP luminescence, 48 h | Potency, µM (series often up to 46.1 µM), most hits filed as cytotoxic | hit rate 2% among 360,000 | AID 686971
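Viability of IDH1-knockdown HT-1080 fibrosarcoma cells was assessed by CellTiter-Glo after 48 h at 37 °C with titrated compound; concentration-effect curves were classified by fit quality and response size.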
MCF10A rereplic: induces DNA re-replication in MCF 10a normal breast cells; AID 624296; MCF 10A DNA re-replication, Hoechst nuclear intensity, 48 h; hit rate 2.9% among 350,000; Potency, µM (series often up to 46.1 µM), usual class: activators; also: nearly all actives have a fitted effect of over 50% in size
KB-3-1 cytotox: kills parental KB-3-1 adenocarcinoma cells | KB-3-1 viability, CellTiter-Glo ATP luminescence, 72 h | Potency, µM (series often up to 46.1 µM), hits mostly cytotoxic | hit rate 1.4% among 400,000 | AID 1347075; also: nearly all actives have a fitted effect of over 60% in size
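Cytotoxicity in the drug-sensitive parental line KB-3-1 was scored as loss of CellTiter-Glo luminescence following 72 h incubation with compound. Values come from curve fitting of normalized concentration-response data.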
HT1080-NT tox: kills 2HG-producing HT-1080-NT fibrosarcoma cells. HT-1080-NT fibrosarcoma viability, CellTiter-Glo ATP luminescence, 48 h. Potency, µM (doses to about 46.1 µM), hits mostly cytotoxic. hit rate 1.6% among 360,000. AID 686970;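 also: NT is the 2HG producing partner of a matched IDH1 knockdown line; nearly all actives have a fitted effect of over 55% in size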
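Toxicity toward the 2HG-producing NT line was scored as %Activity, normalised to DMSO and no-cell wells, from CellTiter-Glo luminescence after 48 hours' treatment.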
KB-V1 cytotox: kills drug-selected multidrug resistant KB-V1 cells; KB-V1 MDR cells viability, CellTiter-Glo, 72 h; Potency, µM (top dose mostly 46.1 µM), actives largely listed as cytotoxic; hit rate 3.4% among 400,000; also: nearly all actives have a fitted effect of over 60% in size
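Following 72 h at 37 degrees C with compound, KB-V1 cell viability was read by CellTiter-Glo luminescence, medium being phenol-red-free DMEM plus 10% FBS; concentration-response parameters came from normalized, curve-fitted qHTS data.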
A number is an active result; ! = not active in a repeat; [ ] = remark or other dose. Calls follow the shape of the dose curve; as a rule, active = well fitted curve in the direction sought with a large enough effect; inconclusive = small, poorly fitted or top-dose-only effect, or another doubt; inactive = no such curve, though single readings can be large; an effect the other way counts as inactive or inconclusive.

Screening CCOC(=O)C(C)N1C(=O)S/C(=C/c2ccc3c(c2)n(C)c(=O)n3C)C1=O (configuration not stated) returned SW480 rerep inactive, HT1080 IDH1KD tx inactive, MCF10A rereplic inactive, KB-3-1 cytotox inactive, HT1080-NT tox inactive and KB-V1 cytotox inactive.
O=C1CC(N2CCSCC2)C(=O)N1c1cccc(Cl)c1 (configuration not stated) was read as SW480 rerep inconclusive, HT1080 IDH1KD tx inactive, MCF10A rereplic 0.82µM, KB-3-1 cytotox inactive, HT1080-NT tox inactive and KB-V1 cytotox inconclusive.
`Cc1ccccc1NC(=S)N1CCCCCC1` gave SW480 rerep inactive, HT1080 IDH1KD tx inactive, MCF10A rereplic inactive, KB-3-1 cytotox inactive, HT1080-NT tox inactive and KB-V1 cytotox inconclusive.
Screening COC(=O)Cc1cn(-c2ncc(C(F)(F)F)cc2Cl)c2ccccc12 returned SW480 rerep inactive, HT1080 IDH1KD tx inactive[9.24 µM], MCF10A rereplic inactive, KB-3-1 cytotox inactive, HT1080-NT tox inactive and KB-V1 cytotox inactive.
Screening CN(C)c1ncc(S(=O)(=O)c2ccc(Cl)cc2)c(-c2ccc(Cl)cc2Cl)n1 returned SW480 rerep inactive, HT1080 IDH1KD tx inactive, MCF10A rereplic inactive, KB-3-1 cytotox inconclusive, HT1080-NT tox inactive and KB-V1 cytotox 18.4µM.
`C/C(=N/NC(=O)c1ccccn1)c1ccco1` gave SW480 rerep inactive, HT1080 IDH1KD tx inconclusive, MCF10A rereplic inactive, KB-3-1 cytotox inconclusive, HT1080-NT tox inconclusive and KB-V1 cytotox 20.6µM.
For COc1ccc(C(=O)/C=C/c2cn(CC(O)CN3CCc4ccccc43)c3ccccc23)cc1OC (configuration not stated) the results were KB-3-1 cytotox inactive and KB-V1 cytotox inconclusive.
Cc1cc(C)c2nc(N(CCCN(C)C)C(=O)C3=COCCO3)sc2c1 was read as SW480 rerep inconclusive, HT1080 IDH1KD tx inactive, MCF10A rereplic inactive, KB-3-1 cytotox inactive, HT1080-NT tox inactive and KB-V1 cytotox inactive.
For COc1cc(C(=O)O)cc(NC(=O)c2cccs2)c1OC the results were SW480 rerep inactive, HT1080 IDH1KD tx inactive, MCF10A rereplic inactive, KB-3-1 cytotox inactive, HT1080-NT tox inactive and KB-V1 cytotox inconclusive.
Screening Cc1cc(C)nc(/N=C(\N)Nc2ccc(OCc3ccccc3)cc2)n1 returned SW480 rerep inconclusive, HT1080 IDH1KD tx inconclusive, MCF10A rereplic inconclusive, KB-3-1 cytotox inconclusive, HT1080-NT tox 18.4µM and KB-V1 cytotox inconclusive.
`COc1cc(C(=O)Nc2nc(-c3ccc(C)cc3)cs2)ccc1OCC(=O)N1CCOCC1` gave SW480 rerep inactive, HT1080 IDH1KD tx inactive, MCF10A rereplic inactive, KB-3-1 cytotox inactive, HT1080-NT tox inactive and KB-V1 cytotox inactive.
Screening C[C@H](CO)N1C[C@H](C)[C@@H](CN(C)C(=O)c2cccnc2)Oc2ncc(Br)cc2C1=O returned HT1080 IDH1KD tx inactive, KB-3-1 cytotox inactive, HT1080-NT tox inactive and KB-V1 cytotox inactive.
For Cc1nc2cc(NC(=O)c3ccc(Cl)cc3)ccc2n1C the results were SW480 rerep inconclusive, HT1080 IDH1KD tx inactive, MCF10A rereplic inactive, KB-3-1 cytotox inactive, HT1080-NT tox inactive and KB-V1 cytotox inactive.
`Cc1c(/C=C/c2ccnc3ccccc23)ccc(N(C)C)c1C` gave KB-3-1 cytotox inconclusive and KB-V1 cytotox inactive.
`C=C1C(=O)OC2C=C(CO)CCC=C(CO)CC(OC(=O)C(C)C)C12` (configuration not stated) gave SW480 rerep inconclusive, HT1080 IDH1KD tx 13µM, MCF10A rereplic 10µM, KB-3-1 cytotox inconclusive, HT1080-NT tox inactive and KB-V1 cytotox inactive.
Screening Cc1cc(C)c2nc3sc(C(=O)N4CCOCC4)c(N)c3cc2c1 returned SW480 rerep inconclusive, HT1080 IDH1KD tx 0.0517µM, MCF10A rereplic inconclusive, KB-3-1 cytotox 0.259µM, HT1080-NT tox 0.206µM and KB-V1 cytotox inconclusive.
O=C(NC1CCCc2ccccc21)C1CCN(S(=O)(=O)c2ccccc2F)CC1 (configuration not stated) was read as SW480 rerep inactive, HT1080 IDH1KD tx inactive, MCF10A rereplic inactive, KB-3-1 cytotox inactive, HT1080-NT tox inactive and KB-V1 cytotox 7.31µM.
`C=CCCC(=O)Nc1nc(C)c(-c2csc(Nc3ccc(Cl)cc3Cl)n2)s1` gave SW480 rerep inactive, HT1080 IDH1KD tx inconclusive, MCF10A rereplic inactive, KB-3-1 cytotox inconclusive, HT1080-NT tox 16µM and KB-V1 cytotox inconclusive.
For N#C/C(=C/c1cn(-c2ccccc2)nc1-c1cccc(OCc2ccc(F)cc2)c1)C(=O)NCCCn1ccnc1 the results were SW480 rerep inconclusive, HT1080 IDH1KD tx inconclusive, MCF10A rereplic 10µM, KB-3-1 cytotox inconclusive, HT1080-NT tox 16µM and KB-V1 cytotox 16µM.
For CC(=O)c1ccc(OCC(O)Cn2nnc3ccccc32)cc1 (configuration not stated) the results were SW480 rerep inconclusive, HT1080 IDH1KD tx inactive[9.24 µM], MCF10A rereplic inactive, KB-3-1 cytotox inactive, HT1080-NT tox inactive and KB-V1 cytotox inactive.
For COc1ccc(-c2cc(C(F)(F)F)n3ncc(C(=O)N(C)Cc4ccccc4)c3n2)cc1 the results were SW480 rerep 23µM, HT1080 IDH1KD tx inconclusive, MCF10A rereplic inconclusive, KB-3-1 cytotox inactive, HT1080-NT tox inactive and KB-V1 cytotox inactive.
CCc1cccc(C)c1NC(=O)CSc1nnc(CCCOc2ccc(Cl)cc2Cl)n1C was read as SW480 rerep inactive, HT1080 IDH1KD tx inconclusive, MCF10A rereplic inactive, KB-3-1 cytotox 18µM, HT1080-NT tox inactive and KB-V1 cytotox 4.6µM.
CCOc1ccc(NC(=O)CSC2=Nc3ccccc3C3=NC(CC(=O)NCc4ccc5c(c4)OCO5)C(=O)N23)cc1 (configuration not stated) was read as KB-3-1 cytotox inactive and KB-V1 cytotox inactive.
CCC(c1nnnn1C(C)(C)C)N(Cc1ccco1)Cc1cc2cccc(C)c2[nH]c1=O (configuration not stated) was read as SW480 rerep inactive, HT1080 IDH1KD tx inactive, MCF10A rereplic inactive, KB-3-1 cytotox inactive, HT1080-NT tox inactive and KB-V1 cytotox 23.1µM.
Screening CN1CCC(=C2c3ccccc3CC(=O)c3sccc32)CC1 returned HT1080 IDH1KD tx inactive, MCF10A rereplic inactive, KB-3-1 cytotox inconclusive, HT1080-NT tox inconclusive and KB-V1 cytotox inconclusive.
For Cc1cc(OCc2cc(C(=O)N3CCC(Oc4cccnc4)CC3)no2)cc(C)c1Cl the results were SW480 rerep inactive, HT1080 IDH1KD tx inconclusive, MCF10A rereplic 21µM, KB-3-1 cytotox inactive, HT1080-NT tox inactive and KB-V1 cytotox inconclusive.
Screening Cc1ccc(N/C=C(\[N+](=O)[O-])S(=O)(=O)c2ccccc2)cc1 returned SW480 rerep inactive, HT1080 IDH1KD tx inactive, MCF10A rereplic inactive, KB-3-1 cytotox inactive, HT1080-NT tox inactive and KB-V1 cytotox inactive.
Screening COc1ccccc1C1=NC(c2ccccc2)CN1c1ccccc1 (configuration not stated) returned SW480 rerep 6.51µM, HT1080 IDH1KD tx inactive, MCF10A rereplic 5.17µM, KB-3-1 cytotox inactive, HT1080-NT tox inactive and KB-V1 cytotox inactive.
For COCCn1c(=N)c(C(=O)NCc2ccco2)cc2c(=O)n3ccccc3nc21 the results were SW480 rerep inconclusive, HT1080 IDH1KD tx inconclusive, MCF10A rereplic 10µM, KB-3-1 cytotox inactive, HT1080-NT tox inactive and KB-V1 cytotox inactive.

From PubChem
